# Assay results published in the supplement of paper PMC8728848.
# About 410 targets per protein were measured; listed, in parts, are those with the strongest signals and a random draw of the rest.
# Columns and labels:
# Experiment in all cases: glycan array binding signal (z-score within array); higher = stronger binding
# Settings in all cases: glycan notation: IUPAC condensed, linker removed
# [1] = target: Fuc(a1-2)Gal(b1-4)Glc
# Outline: (§1)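 The binding signal is a Z-score computed within each array. Data were drawn from 3228 arrays in the Consortium for Functional Glycomics database, restricted to those with a known protein sequence. Scores were averaged over arrays of the same protein sequence at different concentrations or buffers, and over linkers, and negative values can be taken as non-binding.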
# [2] = target: Fuc(a1-2)Gal(b1-4)[Fuc(a1-3)]GalNAc(b1-3)Gal(b1-4)[Fuc(a1-3)]GlcNAc
# Outline: as §1
# [3] = target: Fuc(a1-2)[Gal(a1-3)]Gal(b1-4)GlcNAc
# Outline: as §1
# [4] = target: Fuc(a1-2)[GalNAc(a1-3)]Gal(b1-4)GlcNAc
# Outline: as §1
# [5] = target: Fuc(a1-3)[Gal(b1-4)]GlcNAc(b1-4)Gal(b1-4)[Fuc(a1-3)]GlcNAc
# Outline: as §1
# [6] = target: Fuc(a1-4)GlcNAc
# Outline: as §1
# [7] = target: Gal(a1-3)Gal(b1-4)GlcNAc
# Outline: as §1
# [8] = target: Gal3S(b1-4)GlcNAc6S
# Outline: as §1
# [9] = target: Gal3S6S(b1-4)GlcNAc
# Outline: as §1
# [10] = target: Gal3S6S(b1-4)GlcNAc6S
# Outline: as §1
# [11] = target: Gal4S6S(b1-4)GlcNAc
# Outline: as §1
# [12] = target: GalNAc(a1-3)Gal
# Outline: as §1
# [13] = target: GlcNAc(b1-3)[GlcNAc(b1-4)][GlcNAc(b1-6)]GlcNAc
# Outline: as §1
# [14] = target: GlcNAc(b1-4)[GlcNAc(b1-6)]GalNAc
# Outline: as §1
# [15] = target: Kdn(a2-3)Gal(b1-3)GlcNAc
# Outline: as §1
# [16] = target: Man(a1-2)Man(a1-2)Man(a1-3)Man
# Outline: as §1
# [17] = target: Man(b1-4)GlcNAc
# Outline: as §1
# [18] = target: Neu5Ac(a2-3)Gal(b1-3)[Fuc(a1-4)]GlcNAc(b1-3)Gal(b1-4)[Fuc(a1-3)]GlcNAc
# Outline: as §1
# [19] = target: Neu5Ac(a2-3)Gal(b1-4)GlcNAc(b1-3)Gal(b1-4)GlcNAc
# Outline: as §1
# [20] = target: Neu5Ac(a2-3)Gal(b1-4)[Fuc(a1-3)]GlcNAc(b1-3)Gal(b1-4)[Fuc(a1-3)]GlcNAc(b1-3)Gal(b1-4)[Fuc(a1-3)]GlcNAc
# Outline: as §1
# [21] = target: Neu5Ac(a2-6)GalNAc(b1-4)GlcNAc
# Outline: as §1
# [22] = target: Neu5Gc(a2-6)Gal(b1-4)GlcNAc
# Outline: as §1
# [23] = target: Neu5Gc(a2-6)GalNAc
# Outline: as §1
# [24] = target: Fuc(a1-2)[Gal(a1-3)]Gal(b1-4)Glc
# Outline: as §1
# [25] = target: Fuc(a1-3)GlcNAc
# Outline: as §1
# [26] = target: Fuc(a1-3)[Gal3S(b1-4)]GlcNAc
# Outline: as §1
# [27] = target: Gal(a1-4)Gal(b1-4)Glc
# Outline: as §1
# [28] = target: Gal(b1-3)Gal(b1-4)GlcNAc
# Outline: as §1
# [29] = target: Gal(b1-3)GlcNAc(b1-2)Man(a1-3)[Gal(b1-3)GlcNAc(b1-2)Man(a1-6)]Man(b1-4)GlcNAc(b1-4)GlcNAc
# Outline: as §1
# [30] = target: Gal(b1-4)GalNAc(b1-3)[Fuc(a1-2)]Gal(b1-4)GlcNAc
# Outline: as §1
# [31] = target: Gal(b1-4)GlcNAc(b1-2)Man(a1-3)[Gal(b1-4)GlcNAc(b1-2)Man(a1-6)]Man(b1-4)GlcNAc(b1-4)GlcNAc
# Outline: as §1
# [32] = target: Gal3S(b1-4)GlcNAc
# Outline: as §1
# [33] = target: Gal3S4S(b1-4)GlcNAc
# Outline: as §1
# [34] = target: Glc(a1-6)Glc(a1-6)Glc
# Outline: as §1
# [35] = target: GlcA(b1-3)GlcNAc
# Outline: as §1
# [36] = target: GlcNAc(b1-3)[GlcNAc(b1-6)]Gal(b1-4)GlcNAc
# Outline: as §1
# [37] = target: GlcNAc(b1-3)[GlcNAc(b1-6)]GalNAc
# Outline: as §1
# [38] = target: GlcNAc(b1-4)Gal(b1-4)GlcNAc
# Outline: as §1
# [39] = target: Kdn(a2-3)Gal(b1-4)GlcNAc
# Outline: as §1
# [40] = target: Man(a1-2)Man(a1-2)Man(a1-6)[Man(a1-3)]Man
# Outline: as §1
# [41] = target: Man(a1-2)Man(a1-6)[Man(a1-3)]Man(a1-6)[Man(a1-2)Man(a1-2)Man(a1-3)]Man
# Outline: as §1
# [42] = target: Neu5Ac(a2-3)Gal(b1-3)GlcNAc(b1-3)Gal(b1-3)GlcNAc
# Outline: as §1
# [43] = target: Neu5Ac(a2-3)Gal(b1-4)GlcNAc(b1-3)Gal(b1-4)GlcNAc(b1-3)Gal(b1-4)GlcNAc
# Outline: as §1
# [44] = target: Neu5Ac(a2-3)Gal(b1-4)GlcNAc(b1-3)Gal(b1-4)[Fuc(a1-3)]GlcNAc
# Outline: as §1
# [45] = target: Neu5Ac(a2-3)Gal(b1-4)[Fuc(a1-3)]GlcNAc
# Outline: as §1
# [46] = target: Neu5Ac(a2-3)Gal6S(b1-4)[Fuc(a1-3)]GlcNAc
# Outline: as §1
# [47] = target: Neu5Ac(a2-6)Gal(b1-4)GlcNAc(b1-2)Man(a1-3)[Gal(b1-4)GlcNAc(b1-2)Man(a1-6)]Man(b1-4)GlcNAc(b1-4)GlcNAc
# Outline: as §1
# [48] = target: Neu5Ac(a2-6)Gal(b1-4)GlcNAc(b1-2)Man(a1-3)[Neu5Ac(a2-6)Gal(b1-4)GlcNAc(b1-2)Man(a1-6)]Man(b1-4)GlcNAc(b1-4)GlcNAc
# Outline: as §1
# [49] = target: Neu5Ac(a2-6)Gal(b1-4)GlcNAc(b1-3)Gal(b1-4)[Fuc(a1-3)]GlcNAc(b1-3)Gal(b1-4)[Fuc(a1-3)]GlcNAc
# Outline: as §1
# [50] = target: Neu5Gc(a2-3)Gal(b1-3)[Fuc(a1-4)]GlcNAc
# Outline: as §1
binder,measurement,setting,value
"HMGB1 (Homo sapiens), P09429 (protein) MGKGDPKKPRGKMSSYAFFVQTCREEHKKKHPDASVNFSEFSKKCSERWKTMSAKEKGKFEDMAKADKARYEREMKTYIPPKGETKKKFKDPNAPKRPPSAFFLFCSEYRPKIKGEHPGLSIGDVAKKLGEMWNNTAADDKQPYEKKAAKLKEKYEKDIAAYRAKGKPDAAKKGVVKAEKSKKKKEEEEDEEDEEDEEEEEDEEDEDEEEDDDDE",glycan array binding signal (z-score),[1],-0.488
same,glycan array binding signal (z-score),[2],-0.246
same,glycan array binding signal (z-score),[3],-0.3
same,glycan array binding signal (z-score),[4],-0.269
same,glycan array binding signal (z-score),[5],-0.39
same,glycan array binding signal (z-score),[6],-0.341
same,glycan array binding signal (z-score),[7],-0.418
same,glycan array binding signal (z-score),[8],3.64
same,glycan array binding signal (z-score),[9],3.32
same,glycan array binding signal (z-score),[10],4.75
same,glycan array binding signal (z-score),[11],3.25
same,glycan array binding signal (z-score),[12],-0.403
same,glycan array binding signal (z-score),[13],-0.309
same,glycan array binding signal (z-score),[14],-0.433
same,glycan array binding signal (z-score),[15],-0.363
same,glycan array binding signal (z-score),[16],-0.413
same,glycan array binding signal (z-score),[17],0.327
same,glycan array binding signal (z-score),[18],0.178
same,glycan array binding signal (z-score),[19],0.045
same,glycan array binding signal (z-score),[20],-0.332
same,glycan array binding signal (z-score),[21],0.028
same,glycan array binding signal (z-score),[22],0.015
same,glycan array binding signal (z-score),[23],-0.195
BDCA2 ex-domain (Homo sapiens) (protein) MASHHHHHHIEGRGLNDIFEAQKIEWHESLVPRGSCPTPWTSFQSSCYFISTGMQSWTKSQKNCSVMGADLVVINTREEQDFIIQNLKRNSSYFLGLSDPGGRRHWQWVDQTPYNENVTFWHSGEPNNLDERCAIINFRSSEEWGWNDIHCHVPQKSICKMKKIY,glycan array binding signal (z-score),[1],-0.318
same,glycan array binding signal (z-score),[24],-0.022
same,glycan array binding signal (z-score),[25],-0.3
same,glycan array binding signal (z-score),[26],-0.204
same,glycan array binding signal (z-score),[27],0.336
same,glycan array binding signal (z-score),[28],-0.245
same,glycan array binding signal (z-score),[29],8.6
same,glycan array binding signal (z-score),[30],-0.375
same,glycan array binding signal (z-score),[31],13.2
same,glycan array binding signal (z-score),[32],-0.181
same,glycan array binding signal (z-score),[33],1.81
same,glycan array binding signal (z-score),[34],-0.187
same,glycan array binding signal (z-score),[35],-0.1
same,glycan array binding signal (z-score),[36],-0.208
same,glycan array binding signal (z-score),[37],-0.347
same,glycan array binding signal (z-score),[38],0.139
same,glycan array binding signal (z-score),[39],0.619
same,glycan array binding signal (z-score),[40],-0.128
same,glycan array binding signal (z-score),[41],-0.559
same,glycan array binding signal (z-score),[42],-0.143
same,glycan array binding signal (z-score),[43],1.33
same,glycan array binding signal (z-score),[44],0.601
same,glycan array binding signal (z-score),[45],-0.385
same,glycan array binding signal (z-score),[46],-0.35
same,glycan array binding signal (z-score),[47],2.93
same,glycan array binding signal (z-score),[48],-0.101
same,glycan array binding signal (z-score),[49],0.319
same,glycan array binding signal (z-score),[50],-0.317
